Reference: PubChem BioAssay (EPA / NIEHS)
Results filed as inconclusive are left out. Active and inactive are the calls of the source. Rule for the calls: active = hit-call score of the fitted dose curve at least 0.9, where 1 is the maximum; inconclusive = response in the unintended direction; inactive = score below 0.9.

Key:
[1] = TOX21_p53_BLA_p2_viability: Viability Assessment in the Tox21 HCT-116 p53 Agonism Beta-lactamase Assay, Phase 2 (AID 2283591);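 note: compound exposure lasted 16 h at 37 °C; actives lower the ATP signal meaning cytotoxicity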
Summary of the method: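 HCT-116 p53-bla cells (4000/well) rested 5 h at 37C, then received compounds in DMSO (217-fold dilution) for 16 h at 37C, 5% CO2. After the CCF4 read, CellTiter-Glo was added; ATP luminescence was read after 30 min at room temperature.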

[2] = biological target: Cellular tumor antigen p53 (Homo sapiens) (UniProt P04637); assay: TOX21_p53_BLA_p2_ratio: Tox21 HCT-116 p53 Agonism Beta-lactamase Assay, Ratio, Phase 2 (AID 2283592)
Summary of the method: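 Gain-of-signal p53 agonism was scored from the beta-lactamase FRET ratio (460/530 nm, 405 nm excitation) in HCT116 cells treated 16 h at 37C, 5% CO2, with DMSO serving as negative control and baseline.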

[3] = TOX21_p53_BLA_p3_viability: Viability Assessment in the Tox21 HCT-116 p53 Agonism Beta-lactamase Assay, Phase 3 (AID 2283593);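 note: cells exposed to compound for 16 h before reading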
Summary of the method: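 HCT-116 cells (4000/well) rested 5 h at 37C, then got DMSO compounds by pin tool (217-fold dilution) for 16 h at 37C, 5% CO2. After the bla read, CellTiter-Glo was added and luminescence read at 30 min, room temperature.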

[4] = biological target: Cellular tumor antigen p53 (Homo sapiens) (UniProt P04637); assay: TOX21_p53_BLA_p3_ratio: Tox21 HCT-116 p53 Agonism Beta-lactamase Assay, Ratio, Phase 3 (AID 2283596)
Summary of the method: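 HCT116 p53-bla cells (4000/well) given compound in DMSO (217-fold dilution) after 5 h, incubated 16 h at 37C. CCF4-AM substrate 2 h at room temperature; 460/530 nm emission ratio, gain fitted against DMSO.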

[5] = TOX21_p53_BLA_p4_viability: Viability Assessment in the Tox21 HCT-116 p53 Agonism Beta-lactamase Assay, Phase 4 (AID 2283597);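 note: hits lower the luminescence signal meaning cytotoxicity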
Summary of the method: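 Following a 16 h exposure at 37C, the treated HCT116 wells were first read for the FRET ratio. They were then lysed with CellTiter-Glo, and ATP luminescence was recorded after 30 min at room temperature.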

[6] = biological target: Cellular tumor antigen p53 (Homo sapiens) (UniProt P04637); assay: TOX21_p53_BLA_p5_ratio: Tox21 HCT-116 p53 Agonism Beta-lactamase Assay, Ratio, Phase 5 (AID 2283599)
Summary of the method: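 HCT-116 cells carrying a p53-inducible beta-lactamase reporter were seeded at 4000 cells/well and dosed after 5 h with compound in DMSO (217-fold dilution). After 16 h at 37C, CCF4-AM substrate was added for 2 h, and the 460/530 nm emission ratio was scored as gain-of-signal versus DMSO.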

[7] = TOX21_p53_BLA_p5_viability: Viability Assessment in the Tox21 HCT-116 p53 Agonism Beta-lactamase Assay, Phase 5 (AID 2283600)
Summary of the method: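 After the 460/530 nm beta-lactamase measurement, the wells received an ATP-detection luciferase reagent; signal was read 30 min later at RT. Compound treatment lasted 16 h on cells pre-incubated 5 h post-seeding.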

[8] = biological target: Cellular tumor antigen p53 (Homo sapiens) (UniProt P04637); assay: TOX21_p53_BLA_p4_ratio: Tox21 HCT-116 p53 Agonism Beta-lactamase Assay, Ratio, Phase 4 (AID 2283601)
Summary of the method: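 HCT116 cells carrying an inducible beta-lactamase reporter were plated at 4000 cells/well, rested 5 h, then exposed to compounds in DMSO (217-fold dilution) for 16 h at 37C. CCF4-AM substrate was loaded 2 h at room temperature; 460/530 nm emission ratio scored gain-of-signal versus DMSO.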

Chain of Cellular tumor antigen p53 (Homo sapiens) (P04637 whole entry, looked up): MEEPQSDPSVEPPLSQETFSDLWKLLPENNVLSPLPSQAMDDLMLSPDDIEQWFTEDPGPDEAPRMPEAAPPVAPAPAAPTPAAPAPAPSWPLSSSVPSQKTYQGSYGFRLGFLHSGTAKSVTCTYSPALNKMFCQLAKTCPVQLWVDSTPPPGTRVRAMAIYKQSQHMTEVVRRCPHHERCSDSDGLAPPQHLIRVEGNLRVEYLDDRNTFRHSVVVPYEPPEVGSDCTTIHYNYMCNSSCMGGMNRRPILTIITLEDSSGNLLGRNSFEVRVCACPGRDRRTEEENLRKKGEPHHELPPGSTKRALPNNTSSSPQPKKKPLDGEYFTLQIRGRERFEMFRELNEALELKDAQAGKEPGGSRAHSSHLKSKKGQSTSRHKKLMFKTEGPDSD

Compound	outcome [1]	outcome [2]	outcome [3]	outcome [4]	outcome [5]	outcome [6]	outcome [7]	outcome [8]	AC50 [2]	AC50 [3]	AC50 [7]	AC50 [4]	AC50 [6]
[O-][N+](=Nc1ccccc1)c1ccccc1	inactive	inactive	inactive	inactive	inactive	inactive	inactive	inactive	–	–	–	–	–
CC(=O)O[C@H]1CC[C@@]2(C)C(=CC[C@H]3[C@@H]4CC[C@H](C(C)=O)[C@@]4(C)CC[C@@H]32)C1	inactive	inactive	inactive	inactive	inactive	inactive	inactive	inactive	–	–	–	–	–
Oc1ccc(Cl)c2cccnc12	inactive	inactive	inactive	inactive	inactive	inactive	inactive	inactive	–	–	–	–	–
COc1ccc(C(=O)CC(=O)c2ccc(C(C)(C)C)cc2)cc1	inactive	–	inactive	inactive	inactive	inactive	inactive	inactive	18.5 µM (active)	–	–	–	–
CC(C)COCC(CN(Cc1ccccc1)c1ccccc1)N1CCCC1 (configuration not stated)	inactive	inactive	inactive	inactive	inactive	inactive	inactive	inactive	–	–	–	–	–
O=C1CCc2ccc(OCCCCN3CCN(c4cccc(Cl)c4Cl)CC3)cc2N1	inactive	inactive	–	inactive	inactive	inactive	–	inactive	–	23 µM (active)	23 µM (active)	–	–
CC(C)(C)OC(=O)N1C[C@@H](F)C[C@H]1C(=O)O	inactive	inactive	inactive	inactive	inactive	inactive	inactive	inactive	–	–	–	–	–
CC1(S(=O)(=O)O)CC(=O)c2ccccc2C1=O (configuration not stated)	inactive	–	inactive	–	inactive	–	inactive	inactive	34.5 µM (active)	–	–	43.4 µM (active)	36.7 µM (active)
CCCCCCCC/C=C\CCCCCCCC(=O)N(CCO)CCO	inactive	inactive	inactive	inactive	inactive	inactive	inactive	inactive	–	–	–	–	–
